Measurements: PubChem BioAssay AID2283162 (EPA ToxCast)
Records with an inconclusive call do not appear. Active and inactive are the calls of the source. How the source made its calls: active means hit-call score of the fitted dose curve at least 0.9, where 1 is the maximum; inconclusive means response in the unintended direction; inactive means score below 0.9.

The compounds below were run against human Insulin-like Growth Factor 1 Receptor (IGF1R), IGF1R (gene 3480) (UniProt P08069) (assay: NVS_ENZ_hIGF1R: NovaScreen (NVS) Enzymatic Assay for human Insulin-like Growth Factor 1 Receptor (IGF1R)).
Sequence of human Insulin-like Growth Factor 1 Receptor (IGF1R), IGF1R (gene 3480) (P08069 whole entry, looked up): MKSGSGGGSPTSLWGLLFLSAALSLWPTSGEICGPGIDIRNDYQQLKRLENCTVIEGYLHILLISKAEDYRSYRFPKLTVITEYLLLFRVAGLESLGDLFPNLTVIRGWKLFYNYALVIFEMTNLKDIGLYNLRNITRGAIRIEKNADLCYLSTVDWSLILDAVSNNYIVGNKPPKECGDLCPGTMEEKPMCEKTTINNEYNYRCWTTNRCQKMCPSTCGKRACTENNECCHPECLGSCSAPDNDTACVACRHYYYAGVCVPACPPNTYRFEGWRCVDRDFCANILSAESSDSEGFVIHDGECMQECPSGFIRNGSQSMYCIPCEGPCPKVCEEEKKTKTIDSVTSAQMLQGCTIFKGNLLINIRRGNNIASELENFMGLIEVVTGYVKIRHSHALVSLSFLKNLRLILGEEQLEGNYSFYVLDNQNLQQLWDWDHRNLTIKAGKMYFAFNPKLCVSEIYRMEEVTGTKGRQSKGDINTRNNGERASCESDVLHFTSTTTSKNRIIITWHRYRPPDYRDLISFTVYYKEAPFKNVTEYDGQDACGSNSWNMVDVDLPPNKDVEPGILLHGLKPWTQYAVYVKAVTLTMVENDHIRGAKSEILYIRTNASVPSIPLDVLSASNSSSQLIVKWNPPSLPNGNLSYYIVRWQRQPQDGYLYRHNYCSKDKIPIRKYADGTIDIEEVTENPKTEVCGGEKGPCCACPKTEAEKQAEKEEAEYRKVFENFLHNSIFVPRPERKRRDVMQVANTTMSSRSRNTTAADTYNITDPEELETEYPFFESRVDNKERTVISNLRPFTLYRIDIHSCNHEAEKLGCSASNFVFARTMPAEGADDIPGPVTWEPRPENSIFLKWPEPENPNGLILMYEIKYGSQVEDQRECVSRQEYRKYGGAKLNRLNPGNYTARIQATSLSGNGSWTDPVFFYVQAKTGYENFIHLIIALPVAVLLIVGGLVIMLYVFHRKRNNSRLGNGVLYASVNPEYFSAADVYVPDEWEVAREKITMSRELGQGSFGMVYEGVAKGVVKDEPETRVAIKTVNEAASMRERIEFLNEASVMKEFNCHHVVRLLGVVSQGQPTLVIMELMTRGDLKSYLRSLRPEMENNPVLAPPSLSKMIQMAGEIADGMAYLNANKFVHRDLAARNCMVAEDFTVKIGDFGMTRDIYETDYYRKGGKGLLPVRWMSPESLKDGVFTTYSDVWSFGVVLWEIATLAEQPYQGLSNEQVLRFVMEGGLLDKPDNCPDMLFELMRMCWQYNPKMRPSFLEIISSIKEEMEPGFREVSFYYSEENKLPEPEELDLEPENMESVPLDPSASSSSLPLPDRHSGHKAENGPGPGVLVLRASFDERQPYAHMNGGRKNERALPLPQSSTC
Protocol: NVS_ENZ_hIGF1R is a biochemical, single-readout assay that uses extracted gene-proteins in a cell-free assay. Measurements were taken 1 hour after chemical dosing in a 384-well plate.NVS_ENZ_hIGF1R is one of one assay component(s) measured or calculated from the NVS_ENZ_hIGF1R assay. It is designed to make measurements of enzyme activity, a form of enzyme reporter, as detected with fluorescence intensity signals by Fluorescence and electrophoretic mobility shift technology.Data from the assay component NVS_ENZ_hIGF1R was analyzed into 1 assay endpoint. This assay endpoint, NVS_ENZ_hIGF1R, was analyzed in the positive analysis fitting direction relative to DMSO as the negative control and baseline of activity. Using a type of enzyme reporter, loss-of-signal activity can be used to understand changes in the enzymatic activity as they relate to the gene IGF1R. Furthermore, this assay endpoint can be referred to as a primary readout, because this assay has produced multiple assay endpoints where this one serves a enzymatic activity function. To generalize the intended target to other relatable targets, this assay endpoint is annotated to the kinase intended target family, where the subfamily is receptor tyrosine kinase.
Binding assays used specific radioligands (tritiated, iodinated) with non-radioactive competitive displacement ligands in agonist or antagonist protocols (as indicated) and various reference compounds and inhibitors to titrate specific binding to receptors and transporters. Most enzyme assays (CYPs, kinases, phosphatases, proteases, HDACs) used recombinant protein and specific substrates (fluorescence mostly, some colorimetric and radioactive) and inhibitors, followed by a biochemical separation of substrate and product. All assays for the biochemical HTS were initially run in duplicate at a single concentration (10 uM for CYP450 assays and 25 uM for all others). Assay-chemical combinations meeting a pre-defined threshold (e.g., 30% inhibition and other criteria defined below) were then run in singleton concentration-response format with maximum concentration of 20 uM for CYPs and 50 uM for all others. Each assay was run with positive and negative controls, and concurrent controls on every plate. The follow-up (secondary) screen tested active chemical-pairs in concentration series, as well as a few additional assays not tested in the primary screen, some selected negative inactives, and several cases re-run in the concentration series for confirmatory purposes.

outcome, inactive:
CCCCCCCC/C=C\CCCCCCCC(=O)OC[C@@H](O)[C@H]1OC[C@H](O)[C@H]1O
c1ccc(C(O[C@@H]2CCCN(CCc3ccc4c(c3)OCO4)C2)c2ccccc2)cc1
CCCCc1ccc2c(n1)[C@@H](c1ccc(OC)cc1C[C@H](C)C(=O)O)[C@H](C(=O)O)[C@H]2c1ccc2c(c1)OCO2
CN(C)C(=O)NC1(c2ccccc2)CCN(CCC[C@]2(c3ccc(Cl)c(Cl)c3)CCCN(C(=O)c3ccccc3)C2)CC1
CC(C)c1cccc(C(C)C)c1NC(=O)NS(=O)(=O)c1cc(C(C)(C)O)co1

AC50, active:
O=C(O)CC(O)(CC(=O)O)C(=O)O 5.18 µM
COc1cc(C(=O)NC2CCN(C)CC2)ccc1Nc1ncc2c(n1)N(C1CCCC1)CC(F)(F)C(=O)N2C 23.2 µM
